# Compounds without any hit were thinned out: in the full panel of roughly 83,000, 20% have a hit.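 Interpretation: 100, growth as untreated; towards 0, rising growth inhibition; 0, no net growth; 0 to -100, cell death. Compounds scoring below 10 were considered active.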 Active and inactive are the calls of the source.
# System: HOP-92 NSCLC
# Experiment: NCI-60 one-dose screen, 48 h (100 = growth as untreated, 0 = no growth, -100 = all killed)
# Conditions: 10 µM unless noted
row,SMILES,growth
1,O=NN(Cc1cccnc1)C(=O)NC1CCCCC1,82.3% (inactive)
2,FC(F)(F)c1cccc(CNC2CCN(CCc3ccccc3)CC2)c1,15.7% (inactive)
3,COc1ccc(CCN2C(=O)/C(=C/c3ccc(C4Oc5ccccc5C5CC(c6cccc(OC)c6)=NN54)cc3)SC2=S)cc1 (centres undefined),96.2% (inactive)
4,COc1cc(-c2c3c(cn2S(=O)(=O)c2ccccc2)-c2nc(N)sc2CC3)cc(OC)c1OC,60.2% (inactive)
5,CCC1=C[C@@H]2CN(C1)Cc1c([nH]c3ccccc13)[C@@](C(=O)OC)(c1cc3c(cc1OC)N(C)[C@H]1[C@@](O)(C(=O)OC)[C@H](OC(C)=O)[C@]4(CC)[C@@H]5C[C@@H]5CN5CC[C@]31[C@@H]54)C2,21.2% (inactive)
6,O=C(O)CCCN1C(=O)C2C3CCC(C3)C2C1=O (centres undefined),107% (inactive)
7,CCOC(=O)CSc1c(-c2ccccc2)c2cc(Cl)ccc2[nH]c1=O,100% (inactive)
8,COc1ccc(C2C3=C(COC3=O)N(CCO)c3cc4c(cc32)CCC4)cc1 (centres undefined),70.8% (inactive)
9,Cc1c(C(=O)OCCO)cc(-c2ccc(Cl)cc2)n1-c1ccc(Cl)cc1Cl,91.1% (inactive)
10,NC1C(N)C(N)C1N (centres undefined),79.6% (inactive)
11,Oc1[nH]c2ccccc2c1N=Nc1nnc2n1N=C(c1ccccc1)CS2,64.7% (inactive)
12,O=NN(C(=O)NC1CCC(C(=O)O)CC1)C1CCC(C(=O)O)CC1 (centres undefined),98.8% (inactive)
13,Nc1ccc(-c2nn3c(CCC(=O)c4nc5ncccc5[nH]4)nnc3s2)c(O)c1,85.4% (inactive)
14,CCOc1ccc2c(c1)CN(Cc1ccc(Cl)cc1)CO2,43.4% (inactive)

# Source: PubChem BioAssay (NCI)
